# Publication PMC5540273 (PLoS ONE, 2017)
# Several values for one entry are separate records, joined by “and”; a condition that tells them apart may be missing. Identical values can stand only once. Like-named read-outs stand apart in the source and are kept apart here.
# How the values were obtained:
# VPS34 = test system: T1, VPS34; settings: concentration: 1 μM, replicates: in singlicate, n = 1
# T1 construct: gene PIK3C3
# VRK2 = settings: concentration: 1 μM, replicates: in singlicate, n = 1
# WEE1 = settings: concentration: 1 μM, replicates: in singlicate, n = 1
# WEE2 = settings: concentration: 1 μM, replicates: in singlicate; n = 1
# WNK1 = settings: concentration: 1 μM, replicates: in singlicate, n = 1
# WNK2 = settings: concentration: 1 μM, replicates: in singlicate, n = 1
# WNK3 = settings: concentration: 1 μM, replicates: in singlicate, n = 1
# WNK4 = settings: concentration: 1 μM, replicates: in singlicate, n = 1
# YANK1 = test system: T2, YANK1; settings: concentration: 1 μM, replicates: in singlicate, n = 1
# T2 construct: gene STK32A
# YANK2 = test system: T3, YANK2; settings: concentration: 1 μM, replicates: in singlicate, n = 1
# T3 construct: gene STK32B
# 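Also: KINOMEscan kinase panel screen.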
SMILES,%Inh (VPS34),%Inh (VRK2),%Inh (WEE1),%Inh (WEE2),%Inh (WNK1),%Inh (WNK2),%Inh (WNK3),%Inh (WNK4),%Inh (YANK1),%Inh (YANK2),%Inh (VPS34; 1 µM),%Inh (VRK2; 1 µM),%Inh (WEE1; 1 µM),%Inh (WNK1; 1 µM),%Inh (WNK2; 1 µM),%Inh (WNK3; 1 µM),%Inh (WNK4; 1 µM),%Inh (YANK1; 1 µM),%Inh (YANK2; 1 µM)
NCC(NC(=O)c1cc(-c2cn[nH]c2)c(-c2ccnc3[nH]ccc23)s1)c1ccccc1.O=C(O)C(F)(F)F.O=C(O)C(F)(F)F (stereo not shown) [GSK1325775],59%,0%,0%,0%,6%,9%,21%,24%,15%,0%,,,,,,,,,
CC(=O)Nc1ccc(COc2ccc(Nc3ccnc4cc(-c5ccccn5)ccc34)cc2)cc1.Cl [GW440148],0%,0%,18%,0%,10%,9%,21%,83%,6%,2%,,,,,,,,,
O=C(NCCNc1ccnc(Nc2ccc(F)cc2)n1)c1cc2ccccc2s1 [GSK1379874],16%,0%,38%,5%,0%,0%,16%,39%,0%,0%,,,,,,,,,
CCc1nc(-c2cccc(C)c2)c(-c2ccnc(NCc3ccccc3)c2)s1,3%,0%,0%,25%,0%,12%,0%,0%,0%,2%,,,,,,,,,
Cc1nnc(-c2ccc3ncc(-c4ccc(S(C)=O)cc4)n3c2)o1 (stereo not shown),27%,0%,0%,13%,0%,1%,0%,7%,0%,0%,,,,,,,,,
O=C(Nc1n[nH]c2cc(-c3cccc(F)c3)ccc12)C1CC1 [SB-735464],0%,23%,0%,4%,28%,0%,36%,22%,0%,0%,,,,,,,,,
N#Cc1ccc(-c2cc(-c3c[nH]nc3-c3ccccn3)ccn2)cc1 [GW693028],0%,13%,2%,0%,7%,15%,30%,30%,15%,7%,,,,,,,,,
CNc1ncnc2[nH]ncc12 [SKF-18355],30%,10%,5%,0%,0%,0%,12%,0%,0%,9%,,,,,,,,,
COc1cc2c(cc1OC[C@@H](O)CO)ncc1c3ccc(C#N)cc3[nH]c21,0%,9%,0%,0%,1%,0%,2%,0%,19%,0%,,,,,,,,,
O=c1cc(N2CCOCC2)nc2n(Cc3cccc(Cl)c3Cl)c(C3CC3)nn12 [GSK2358994],100%,0%,0%,0%,0%,0%,0%,0%,0%,0%,,,,,,,,,
O=c1cc(N2CCOCC2)nc2n(Cc3cccc4ccccc34)ccn12 [GSK2333389],98%,0%,13%,12%,2%,0%,0%,0%,1%,0%,,,,,,,,,
COc1ccc(CNC(=O)NC2CCN(c3ccnc(Nc4ccc(OC)cc4)n3)C2)cc1 (stereo not shown) [GSK1379727],0%,32%,9%,7%,4%,0%,44%,63%,0%,0%,,,,,,,,,
Cc1cn2c(=O)cc(N3CCOCC3)nc2n1Cc1cccc(Cl)c1Cl [GSK2334006],96.7%,0%,20%,16%,0%,19%,27%,0%,23%,0%,,,,,,,,,
COc1ccc(S(=O)(=O)NC2CCN(c3cc(C)nc(Nc4cccc(C#N)c4)n3)CC2)cc1.O=C(O)C(F)(F)F [GSK1653539],0%,0%,17%,6%,15%,0%,38%,12%,4%,0%,,,,,,,,,
CCCCCc1nc2c(N)ncnc2n1CCCCC [SKF-97255],0%,0%,0%,3%,7%,0%,0%,0%,0%,12%,,,,,,,,,
Cc1c(Cn2c(C)nn3c(=O)cc(N4CCOC(C)C4)nc23)cccc1C(F)(F)F (stereo not shown) [GSK2344444],48%,0%,10%,0%,4%,0%,2%,0%,0%,0%,,,,,,,,,
CN(C1=C(c2ccccc2)C(=O)NC1=O)c1ccccc1 [SB-334860],0%,8%,13%,0%,8%,28%,17%,1%,0%,15%,,,,,,,,,
Cn1cc(-c2ccc3c(c2)CCN3C(=O)Cc2ccccc2Cl)c2c(N)ncnc21 [GSK2608885],0%,0%,0%,0%,0%,17%,6%,25%,32%,84%,,,,,,,,,
COCCNC(=O)c1ccc(-c2cc(C(=O)NC3CC3)cc(F)c2C)cc1 [GW868318],9%,37%,3%,5%,31%,0%,23%,21%,1%,25%,,,,,,,,,
CN1c2ccc(NCc3ccc(F)cc3)cc2-c2c(cnn2C)S1(=O)=O,0%,0%,0%,0%,42%,5%,8%,0%,0%,3%,,,,,,,,,

SMILES,%Inh (VPS34),%Inh (VRK2),%Inh (WEE1),%Inh (WEE2),%Inh (WNK1),%Inh (WNK2),%Inh (WNK3),%Inh (WNK4),%Inh (YANK1),%Inh (YANK2),%Inh (VPS34; 1 µM),%Inh (VRK2; 1 µM),%Inh (WEE1; 1 µM),%Inh (WNK1; 1 µM),%Inh (WNK2; 1 µM),%Inh (WNK3; 1 µM),%Inh (WNK4; 1 µM),%Inh (YANK1; 1 µM),%Inh (YANK2; 1 µM)
O=c1cc(N2CCOCC2)nc2n(Cc3cccc(C(F)(F)F)c3)ccn12 [GSK2297543],93.9%,0%,6%,10%,2%,0%,19%,22%,0%,0%,,,,,,,,,
NS(=O)(=O)c1cccc(-c2ccc3nccc(-c4cccc(S(N)(=O)=O)c4)c3c2)c1 [GW867253],78%,12%,0%,0%,7%,0%,0%,0%,0%,0%,,,,,,,,,
COc1ccc(Nc2nccc(N3CCC(NC(=O)Nc4cc(C)ccc4C)C3)n2)cc1 (stereo not shown) [GSK1379741],0%,0%,14%,0%,7%,59%,18%,40%,0%,0%,,,,,,,,,
CC(C)Oc1ccc2c(-c3ccnc(Nc4ccc(N5CCN(C)CC5)cc4)n3)cnn2n1 [GW696155],96%,8%,30%,0%,12%,42%,52%,31%,0%,0%,,,,,,,,,
Cc1ccc(C(=O)NCC(N)=O)cc1-n1c(C)cc(OCc2ccc(F)cc2F)c(Br)c1=O,0%,0%,3%,17%,0%,5%,0%,0%,0%,10%,,,,,,,,,
C[C@@H](Oc1cc(-n2cnc3ccc(NC(=O)NC(C)(C)C)cc32)sc1C(N)=O)c1ccccc1Cl [GSK346294],0%,5%,5%,12%,14%,25%,33%,0%,0%,0%,,,,,,,,,
CC(C)(CN)c1nc(-c2ccc(Cl)c(O)c2)c(-c2ccncc2)[nH]1.O=C(O)C(F)(F)F [SB-477794],,,,0%,,,,,,,0% and 48%,41% and 42%,8% and 7%,16% and 0%,1% and 9%,52% and 39%,47% and 49%,95.3% and 93.8%,93.6% and 94%
O=C1Cc2cc(Nc3nc(NCc4cccc(S(=O)(=O)C(F)(F)F)c4)ncc3C(F)(F)F)ccc2N1,0%,23%,0%,0%,0%,6%,0%,0%,0%,0%,,,,,,,,,
O=C(NCCCN1CCOCC1)c1cccc(Nc2nccc(Nc3ccc(Oc4ccccc4)cc3)n2)c1 [GW663929],0%,17%,31%,0%,11%,14%,33%,0%,0%,0%,,,,,,,,,
COc1ccc(Nc2ncc(C#N)c(Nc3ccccc3C(N)=O)n2)cc1N1CCN(C)CC1.Cl [GSK1558669],43%,0%,99.8%,100%,66%,31%,4%,0%,93.5%,68%,,,,,,,,,
COc1cc2c(cc1OCCN1CCN(C)CC1)ncc1c3ccc(C#N)cc3[nH]c21,0%,0%,24%,3%,0%,0%,0%,0%,0%,0%,,,,,,,,,
Fc1ccc(-c2nn3c(OCC(F)(F)F)cccc3c2-c2ccncc2)cc1 [GW514784],2%,33%,10%,0%,14%,0%,27%,38%,30%,24%,,,,,,,,,
CC(C)(C)n1cnc2c(N)ncnc21 [SKF-97359],15%,100%,0%,12%,0%,25%,40%,0%,0%,0%,,,,,,,,,
Cl.Nc1ncnc2occ(-c3ccc(NC(=O)Nc4cc(C(F)(F)F)ccc4F)cc3)c12 [SB-707548],5%,0%,10%,6%,4%,11%,28%,13%,0%,17%,,,,,,,,,
COc1cc2ncn(-c3cc(OCc4sccc4Cl)c(C(N)=O)s3)c2cc1OC [GSK448459],60%,5%,4%,5%,19%,45%,60%,31%,11%,0%,,,,,,,,,
COc1cc(Nc2nccc(N3CCC(NC(=O)c4cccc(NC(C)=O)c4)C3)n2)cc(OC)c1OC (stereo not shown) [GSK1379754],35%,0%,4%,1%,6%,0%,14%,0%,0%,0%,,,,,,,,,
Cc1ccc(NC(=O)c2ccnc(N3CCN(C)CC3)c2)cc1-c1ccc(C(=O)NCC2CC2)cc1 [GW775604],0%,17%,0%,0%,0%,0%,0%,0%,0%,1%,,,,,,,,,
CCn1cnc2c(N)ncnc21 [GW345098],1%,0%,2%,14%,0%,0%,0%,0%,0%,0%,,,,,,,,,
Nc1nc(-c2ccc3c(N)n[nH]c3c2)cc(N2CCCC2)n1 [GSK2227430],0%,0%,35%,0%,0%,0%,8%,0%,0%,0%,,,,,,,,,
NS(=O)(=O)CCc1cccc(Nc2nccc(-c3c(-c4cccc(NC(=O)c5c(F)cccc5F)c4)nn4ccccc34)n2)c1 [GSK336735],0%,0%,0%,0%,0%,6%,18%,12%,23%,77%,,,,,,,,,
